# Pf gametocyte – P. falciparum stage V gametocyte viability inhibition | P. falciparum stage V gametocytes, ATP luminescence, 24 h | inhibition, % at 10.9 µM | 0.065% of 150,000 active;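 active = inhibition above the mean plus 3 SD of compounds within the control limits, set per campaign, cut at about 38% in these data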;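 also: 0% = DMSO wells and 100% = medium only without gametocytes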
# Hck-Nef inh – inhibitors of human Hck kinase activated by Nef; P08631; Recombinant Hck-YEEI plus Nef, Z-Lyte FRET kinase assay; inhibition, % at 20 µM; 0.68% of 220,000 active; AID 463187;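 active = Hck-Nef kinase inhibition above about 50%, limit read from the data; inactive = inhibition below that limit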;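 also: 0% = DMSO with Hck plus Nef and 100% = Hck alone without Nef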
# Mcl1-Noxa inh – Mcl-1/Noxa interaction inhibition; inhibition, % at 21.7 µM; 1.5% of 220,000 active; Q07820; AID 1022; TR-FRET Mcl-1/Noxa peptide binding, 2 h;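 active = compounds that cut the protein-peptide binding signal by more than 50% relative to plate controls in a single-dose test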;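 also: His-tagged Mcl-1 with rhodamine Noxa BH3 peptide and terbium anti-His antibody; 0% = Mcl-1 plus Noxa peptide wells and 100% = peptide-only wells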
# Target sequence (Q07820 whole entry, looked up): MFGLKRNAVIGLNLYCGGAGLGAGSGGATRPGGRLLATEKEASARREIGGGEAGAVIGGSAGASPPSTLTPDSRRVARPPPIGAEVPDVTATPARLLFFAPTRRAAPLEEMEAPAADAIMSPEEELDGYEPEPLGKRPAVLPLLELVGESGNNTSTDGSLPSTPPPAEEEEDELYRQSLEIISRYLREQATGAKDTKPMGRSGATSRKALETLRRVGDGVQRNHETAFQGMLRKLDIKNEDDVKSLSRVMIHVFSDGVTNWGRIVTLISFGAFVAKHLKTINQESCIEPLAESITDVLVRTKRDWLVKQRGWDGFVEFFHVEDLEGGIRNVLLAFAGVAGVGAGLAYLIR
# Mcl-1 Bim block – inhibitors of Bim-Mcl-1 interaction, human; Q07820; Bead-based flow cytometry, Bim peptide-Mcl-1 binding; inhibition, % at 10 µM; 0.1% of 190,000 active; in the data active = inhibition above about 40%;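 also: 0% = no compound tracer wells and 100% = peptide blocker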
# Mcl1-Bid inh – disrupts binding of human Mcl-1 to Bid peptide; TR-FRET Mcl-1/Bid-Dy647 peptide binding, 1536-well; 0.97% of 220,000 active; AID 1021; Q07820; inhibition, % at 21.7 µM;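 active = compounds that cut the binding signal by more than half at the single screening dose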;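 also: His-tagged Mcl-1 with europium anti-His antibody binding Bid BH3 peptide; 0% = Mcl-1 plus peptide wells and 100% = peptide-only wells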
# 14-3-3 Bad inh – disrupts binding of bovine 14-3-3 zeta to phospho-Bad peptide. P63103. TR-FRET 14-3-3zeta/Dy647-pBad peptide displacement, 1 h. inhibition, % at 21.7 µM. 0.71% of 220,000 active;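 active = inhibition above about 70%, limit read from the data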;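 also: 0% = full 14-3-3 plus peptide FRET controls and 100% = background without 14-3-3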
# Target sequence (P63103 whole entry, looked up): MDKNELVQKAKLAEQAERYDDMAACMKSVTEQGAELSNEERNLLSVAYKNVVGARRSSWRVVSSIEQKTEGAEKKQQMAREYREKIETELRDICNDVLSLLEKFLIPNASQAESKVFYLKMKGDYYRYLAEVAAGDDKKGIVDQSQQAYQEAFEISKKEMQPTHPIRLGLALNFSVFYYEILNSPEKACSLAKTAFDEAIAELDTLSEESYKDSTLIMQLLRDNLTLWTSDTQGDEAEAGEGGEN
# Starred values were filed as active, the others as inactive; . = not tested or not shown; + = active, no number; [ ] = remark or other dose. Shown are actives, neighbours in structure and some others; about 2.9% of the full set was active somewhere.
SMILES,Pf gametocyte,Hck-Nef inh,Mcl1-Noxa inh,Mcl-1 Bim block,Mcl1-Bid inh,14-3-3 Bad inh
CC(C)CN(C(=O)COC(=O)c1ccc(-c2ccccc2)cc1)C1CCS(=O)(=O)C1 (centres undefined),-20.5,20.6,0.6,-1.0,1.8,-2.9
COC(=O)C1=C(C(=O)OC)C(c2ccc(OC)c(OC)c2)c2sc(=O)[nH]c2S1 (centres undefined),15.3,21.6,7.5,2.0,-25.4,-12.8
Cc1ccc(NC(=O)c2ccco2)cc1C,-5.0,4.6,-6.3,-1.0,-6.4,-3.2
CCCCNc1c(N)n(CCC)c(=O)[nH]c1=O,-13.2,4.2,18.4,-1.0,-24.5,0.7
CCOC(=O)C(C(=O)OCC)c1cc(Br)c2noc3c2c1C(=O)c1ccccc1-3,.,-0.2,57.0*,42.0*,-14.3,-9.6
Cc1nc(C(=O)O)nn1-c1ccc([N+](=O)[O-])cc1,6.7,-3.5,9.0,0.0,5.6,2.1
Cc1ccc(/C=c2\sc3nc(-c4ccccc4Br)nn3c2=O)o1,.,6.2,78.6*,9.0,62.2*,-10.2
COc1cc(/C=C(\C#N)c2nc3ccccc3s2)cc([N+](=O)[O-])c1O,-6.9,22.4,99.2*,4.0,48.5,27.5
Cc1ccc(NC(=O)CN2C(=O)S/C(=C/c3ccc(-c4cc(C(=O)O)ccc4C)o3)C2=O)cc1C,-41.3,15.7,84.3*,4.0,93.5*,76.5*[fluorescence artefact?]
COc1ccc(S(=O)(=O)N2CCC(C(=O)N3CCCCC3)CC2)cc1OC,-16.1,0.5,5.5,-2.0,-21.1,-4.0
Cn1c(=O)c2cc(S(=O)(=O)Nc3cc(C(=O)O)cc(C(=O)O)c3)ccc2n(C)c1=O,4.2,14.7,1.8,46.0*,-24.9,-3.4
N#CC1=C(N)S[C@@H](C(=O)c2ccc(F)cc2)[C@@H]1c1cccs1,.,-0.4,16.4,-4.0,-12.4,-0.1
COc1nc(OC)nc(N2CCC(C(=O)NCc3cccs3)CC2)n1,2.8,-0.8,-8.3,-1.0,-39.6,84.1*
O=C(CC1NCCNC1=O)Nc1cccc([N+](=O)[O-])c1 (centres undefined),.,3.6,14.6,58.0*,-23.2,3.2
Cc1cc(SCc2cc(=O)[nH]c3ccccc23)nc2ccccc12,.,-3.1,-64.6,-2.0,-22.3,-2.0
O=c1cc(CSc2ccccn2)c2ccccc2[nH]1,-2.8,16.0,8.6,1.0,11.1,81.2*[fluorescence artefact?]
CCOC(=O)c1cc2c(=O)n3ccccc3nc2n(Cc2ccco2)c1=NC(=O)c1ccccc1OC,.,19.4,33.4,2.0,-29.5,-3.6
CCc1cc(N2CCOCC2)cc2c1[nH]c1ccccc12,.,0.9,70.2*,0.0,9.7,5.4
COc1ccc(C2CC(c3cccs3)=NN2S(C)(=O)=O)cc1OC (centres undefined),.,23.6,-10.2,-1.0,-25.0,-7.8
CC1CN(Cc2c(O)ccc3c2oc(=O)c2ccccc23)CC(C)O1 (centres undefined),3.6,24.0,-52.2,.,32.2,83.2*
COc1ccc(N2CCN(C3CCCN(Cc4cccc(OC)c4)C3)CC2)cc1 (centres undefined),-11.2,.,.,.,.,.
COc1cc(-c2nc(-c3ccc(NC(=O)c4ccc(Br)o4)cc3)no2)cc(OC)c1OC,-20.1,10.9,0.5,0.0,68.3*,69.7
COc1ccc(/C=C2/SC(=O)N(CCC(=O)Nc3ccc(C)cc3)C2=O)cc1OC,17.1,3.1,2.6,0.0,1.8,7.5
CN(Cc1ccccc1)c1ccc(C(CC(N)=O)NC(=O)c2ccc(Br)cc2)cc1[N+](=O)[O-] (centres undefined),-20.3,.,.,.,.,.
Cc1cccc(OCC(=O)N2CCN(C(=O)c3ccco3)CC2)c1,-57.6,0.2,15.8,-4.0,-18.1,-4.4
SMILES,Pf gametocyte,Hck-Nef inh,Mcl1-Noxa inh,Mcl-1 Bim block,Mcl1-Bid inh,14-3-3 Bad inh
CN(C)c1ccc(C(c2nnnn2C(C)(C)C)N2CCc3ccccc3C2)cc1 (centres undefined),.,-10.6,68.3*,0.0,-10.2,13.4
CCCC(c1nnnn1Cc1ccc(F)cc1)N1CCN(C2CCCCC2)CC1 (centres undefined),-13.3,0.0,36.5,0.0,33.4,75.0*
CCN(CC)CCCOc1nc(C)nc2c1oc1ccccc12,-8.3,0.7,22.8,0.0,-8.6,77.2*
Cc1ccc(CSc2nc3ccccc3c(=O)[nH]2)cc1,3.3,17.8,6.5,-2.0,-49.4,71.0*
CC1=NOC(=O)/C1=C\c1ccc(-c2cc(Cl)ccc2Cl)o1,-0.1,3.2,53.3*,-3.0,40.6,16.3
O=C(Nc1cccc(S(=O)(=O)NC2=NCCCCC2)c1)c1cccnc1Cl,7.9,10.4,-20.0,.,-60.6,4.0
c1csc(Cc2nn3c(-c4n[nH]c5c4CCC5)nnc3s2)c1,-6.4,13.6,54.0*,2.0,-16.6,0.2
O=C(NNc1c2ccccc2nc2ccccc12)c1ccc(O)cc1,-31.0,0.5,50.5*,-4.0,-65.4,-10.0
Cc1cccn2cc(COc3ccc(-c4ccccc4)cc3)nc12,4.5,0.5,10.9,-4.0,-8.1,79.2*
O=C(NCc1ccco1)C1CCN(Cc2ccc(F)cc2)CC1,5.5,-8.7,33.3,4.0,28.3,79.9*
CCOc1ccc(-c2nc(N)ncc2-c2ccccc2)c(O)c1,.,-0.7,25.6,-2.0,50.9*,13.8
C=CCn1c(-c2cc(Cl)ccc2OC)n[nH]c1=S,-25.5,2.0,12.5,-6.0,-10.6,11.5
Cc1cc(C)cc(NS(=O)(=O)c2ccc3c(c2)c(=O)n(C)c(=O)n3C)c1,6.8,2.9,5.4,4.0,-10.8,7.0
CCn1c(-c2cc(Cl)ccc2OC)n[nH]c1=S,-9.2,-2.9,59.3*,-4.0,41.9,3.0
Cc1cc(C(=O)OCC(=O)c2ccc3c(c2)NC(=O)CO3)c2ccccc2n1,.,10.8,36.5,0.0,63.2*,21.6
CN(C)c1ccc(/C=C2/SC(=O)N(CCN=C3NS(=O)(=O)c4ccccc43)C2=O)cc1,2.4,5.0,52.3*,78.0*,34.5,1.1
N#C/C(=C\c1ccco1)c1nc2ccccc2s1,9.0,5.9,0.8,-4.0,-56.9,-0.8
O=C(O)C1Nc2c(C(=O)N3CCOCC3)cccc2C2C=CCC12 (centres undefined),.,10.1,80.2*,6.0,5.0,16.2
COc1ccc(S(=O)(=O)N2CCN(C(=O)NC3CCCCC3)CC2)cc1OC,-17.6,7.6,55.9*,-4.0,-60.9,8.8
Cc1nn(CC(=O)Nc2ccc3c(c2)nc2n3CCOC2)c(=O)c2ccccc12,.,0.6,11.4,-6.0,0.1,-0.1
O=C(O)C1(P(=O)(c2ccc(Cl)cc2)c2ccc(Cl)cc2)CCCC1,-16.4,8.5,8.4,-2.0,-13.2,-14.2
S=c1[nH]nc(CN2CCCC2)n1Cc1ccccc1,12.1,17.6,3.3,-2.0,-38.9,-8.0
COC(=O)C(=O)/C=C(\O)c1ccc(C)cc1,.,-0.8,57.4*,-1.0,-22.9,7.7
CCn1c(=O)c(C(=O)NCCNCCO)c(O)c2ccccc21,.,-0.9,11.4,-1.0,51.9*,.
O=C1CCCC(O)=C1C(C#Cc1ccccc1)C1=C(O)CCCC1=O,.,10.3,52.2*,0.0,-3.7,3.9
O=C(Nc1ccc(OC(F)(F)F)cc1)c1ccc2ccccc2n1,-3.4,23.3,1.3,0.0,-2.0,-13.7
O=C(Nc1ccc2c(c1)OCCO2)c1ccccc1F,30.0,1.0,-26.3,1.0,-17.7,1.6

# Bioassay records from PubChem BioAssay.
